Laboratory results as given in PubChem BioAssay AID2563 (Broad Institute, 2010).
The whole screen tested about 290,000 compounds, of which about 800 (0.28%) were called active.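 The calls were made as follows: active = fall in fluorescence gain of 50% or more versus controls, with final raw signal at or below 3038400; inconclusive = same 50% fall but final raw signal above 3038400; inactive = fall in fluorescence gain under 50%.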 The sample as a whole holds a higher share of actives than the screen did.

Target: CAAX prenyl protease 2 (Saccharomyces cerevisiae (strain ATCC 204508 / S288c)) (UniProt Q03530)
Test: blockers of Rce1 CaaX peptide cleavage – biochemical, fluorescence, cell-free homogeneous, primary screen (AID 2563)
Details: yeast membranes, quenched prenylated peptide cleavage fluorescence

Chain of CAAX prenyl protease 2 (Saccharomyces cerevisiae (strain ATCC 204508 / S288c)) (Q03530 whole entry, looked up): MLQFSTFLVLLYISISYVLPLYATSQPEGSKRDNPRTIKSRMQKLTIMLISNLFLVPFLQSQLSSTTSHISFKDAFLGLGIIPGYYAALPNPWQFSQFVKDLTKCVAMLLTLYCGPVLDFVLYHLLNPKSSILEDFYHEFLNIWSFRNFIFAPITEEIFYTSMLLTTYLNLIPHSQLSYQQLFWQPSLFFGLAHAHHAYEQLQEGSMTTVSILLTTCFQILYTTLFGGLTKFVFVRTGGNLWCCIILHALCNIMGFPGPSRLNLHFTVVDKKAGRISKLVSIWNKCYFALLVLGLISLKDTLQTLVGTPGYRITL

SMILES	outcome
CCOC(=O)c1c(N)n(Cc2ccccc2)c2nc3ccccc3nc12	inactive
CCOC(=O)c1c(N)n(CCN2CCOCC2)c2nc3ccccc3nc12	inactive
COc1cc(Cn2c(N)c(C(=O)NCc3ccco3)c3nc4ccccc4nc32)cc(OC)c1OC	active
COC(=O)C1=C(c2cc3ccccc3s2)C[C@@H]2CC[C@H]1N2C(=O)NCCO	inactive
Cc1cc(N2C(=O)C3CCCN3C2c2ccc(Cl)c(Cl)c2)no1 (stereo not given)	inactive
